Records with an inconclusive call do not appear. Calls of active or inactive are those of the source. Calls come from the whole dose curve; as a rule, active = well fitted inhibition curve with a large enough effect; inconclusive = small, poorly fitted or top-dose-only effect; inactive = flat fitted curve, though single readings scatter.
% is set by controls: 0 for no effect and ±100 for the full control effect.

A short description of one test: Drug repurposing screens with cells derived from glioblastoma tumor samples (AID 1345199). Note: nearly all actives have a fitted effect of over 40% in size. Conditions: GBM patient neurospheres viability, ATP luminescence, 48 h; at 45.9 µM (top of the series); tumour line B. Summed up:
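Four patient lines of CD133+ GBM neurospheres were screened at several concentrations; hits were retested in those lines plus three slower-growing GBM lines, using 48-hour treatment and ATP-based viability.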
On to `CCCn1c(=O)[nH]c(=O)c2[nH]cnc21`, for which the activity, negative = cell killing is -19.3% (inactive). Still for that read-out and setting: under `CC(=O)O[C@H]1C[C@@H]2CC[C@@H]3[C@H](CC[C@@]4(C)[C@H]3C[C@H]([N+]3(C)CCCCC3)[C@@H]4OC(C)=O)[C@@]2(C)C[C@@H]1[N+]1(C)CCCCC1` stands 7.88% (inactive); under `O=C(O)c1cc2cc(Cc3cccnc3)ccc2o1`, -16.4% (inactive). Take `C[C@]12CC[C@@H]3c4ccc(O)cc4CC[C@H]3[C@@H]1CC[C@@H]2O`: the activity, negative = cell killing was -16.2% (inactive). Consider `C1CCc2nnnn2CC1`, for which the activity, negative = cell killing was -2.41% (inactive).

Still in this test, the particulars now being: GBM patient neurospheres viability, ATP luminescence, 48 h; at 45.9 µM (top of the series); tumour line D.
As for `N[C@H](CO)C(=O)O`, the activity, negative = cell killing is -24.3% (inactive). The same measure, in the same setting: under `CC(=O)Oc1ccc(C(c2ccc(OC(C)=O)cc2)c2ccccn2)cc1` stands -3.54% (inactive); under `CN(C)/N=N/c1nc[nH]c1C(N)=O`, -1.38% (inactive); under `CC1(C)CCC(NC(=O)[C@@H](N)CCC(=O)O)CC1`, -20.2% (inactive).

For `O=C1CCC(c2ccc(-n3ccnc3)cc2)=NN1`, the activity, negative = cell killing was -6.36% (inactive). Take `Nc1cc(Cl)c(NC2=NCCN2)c(Cl)c1`: the activity, negative = cell killing is -1.45% (inactive).

Consider `CCC(NC(C)C)C(O)c1ccc(O)c(O)c1` (stereo unspecified), for which the activity, negative = cell killing is 12.5% (inactive).

As to `C[N+]1(CCCCC[N+]2(C)CCCC2)CCCC1`, the activity, negative = cell killing is -0.863% (inactive). Regarding `N[C@@H](Cc1cnc[nH]1)C(=O)O`, the activity, negative = cell killing was -9.45% (inactive).

For the compound `CCCC1O[C@@H]2C[C@H]3[C@@H]4CCC5=CC(=O)C=C[C@]5(C)[C@H]4[C@@H](O)C[C@]3(C)[C@]2(C(=O)CO)O1` (stereo partly specified), the activity, negative = cell killing was -5.46% (inactive). On to `COC(=O)[C@H]1[C@H]2C[C@H]3c4[nH]c5ccccc5c4CCN3C[C@H]2CC[C@@H]1O`, for which the activity, negative = cell killing is -13.5% (inactive).

The record behind these values is PubChem BioAssay (NCATS).
